Compounds without any hit were thinned out: in the full panel of roughly 79,000, 15% have a hit. Unmarked numbers belong to inactive results. Calls of active or inactive are those of the source. Rule as the data show it: active = growth inhibition above about 70%; inactive = the rest.

Among the data in PubChem BioAssay (NCI) are growth inhibition values, retold here.

A short description of test [1]: NCI Yeast Anticancer Drug Screen. Data for the rad50 strain (AID 155).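 Also: 0% = growth of vehicle-only cultures of the same strain.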 Particulars: S. cerevisiae rad50 strain growth inhibition; at 50.0 µM; active compounds read high. Summed up: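 Compounds were tested on a yeast strain with an engineered DNA damage repair alteration; the reported value is growth inhibition normalised to vehicle treatment.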
Test [2] can be described thus: NCI Yeast Anticancer Drug Screen. Data for the mec2-1 strain (AID 157). Particulars: S. cerevisiae mec2-1 strain, at 50.0 µM, active compounds read high. Summed up: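 Cells of the genetically defined mec2-1 yeast strain are incubated with test compound. Inhibition of growth is calculated against vehicle-treated controls.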
The nature of test [3]: NCI Yeast Anticancer Drug Screen. Data for the sgs1 mgt1 strain (AID 161).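 Also: 0% = growth of cultures given vehicle only.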 Particulars: S. cerevisiae sgs1 mgt1 strain, at 50.0 µM, active compounds read high. The method in brief:
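Mutant yeast exposed to compound; growth scored against vehicle-only wells.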

The nature of test [4]: NCI Yeast Anticancer Drug Screen. Data for the cln2 rad14 strain (AID 165).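 Also: 0% = growth equal to vehicle treated cultures.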 Particulars: S. cerevisiae cln2 rad14 strain, at 50.0 µM, active compounds read high. Summed up:
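The screen exposed genetically defined yeast (cln2 rad14) to test compounds and scored growth inhibition relative to vehicle-treated controls.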

A short description of test [5]: NCI Yeast Anticancer Drug Screen. Data for the bub3 strain (AID 167). Particulars: S. cerevisiae bub3 mutant strain, at 50.0 µM, active compounds read high. The method in brief:
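Growth of a checkpoint-deficient yeast mutant is measured after compound exposure. Values represent inhibition relative to vehicle.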

Test [6] in a line: NCI Yeast Anticancer Drug Screen. Data for the mlh1 rad18 strain (AID 175). Particulars: S. cerevisiae mlh1 rad18 strain growth inhibition; at 50.0 µM; active compounds read high. Summed up: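 Compound-treated yeast growth, normalised to vehicle controls. Strain bears defined DNA repair mutations.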

`COC(=O)/C(C#N)=C/NC(=S)Nc1ccccc1`: the growth inhibition in test [1] was -48.1%; in test [2], -0.85%; in test [3], -44.5%; in test [4], 11.2%; in test [5], -26.3%; in test [6], -33.2%.

As for `C=C(CC[C@@H](C)[C@H]1CC[C@@]2(C)C3=C(CC[C@]12C)[C@@]1(C)CC[C@H](O)[C@@H](C)C1CC3)C(C)C` (stereo partly specified), the growth inhibition in test [1] is 10.4%; in test [2], 2.8%; in test [3], 45.2%; in test [4], 37.8%; in test [5], 14.6%; in test [6], 71.5% (active).

In the case of `O=C(O)C1C2C=CC(O2)C1C(=O)NCc1ccccn1` (stereo unspecified), the growth inhibition was -3.5% in test [1]; -26.5% in test [2]; -7.3% in test [3]; -22.6% in test [4]; -37% in test [5]; 9.85% in test [6].

As to `CC1(C)[C@H](C(=O)O)CC[C@]1(C)C(=O)O`, the growth inhibition in test [1] is 9.9%; in test [2] it was -13.1%; in test [3], 1.05%; in test [4], 19.2%; in test [5], -0.7%; in test [6], 11.4%.

On to `CCCCOCCOCCO`, for which the growth inhibition is -18.2% in test [1]; -21.6% in test [2]; -15.7% in test [3]; -14.7% in test [4]; 1.45% in test [5]; 1.5% in test [6].

For the molecule `CCOC(=O)NC(=O)c1cn(CCCCCOC(=O)NCCCCCCNC(=O)OCCCCCn2cc(C(=O)NC(=O)OCC)c(=O)[nH]c2=O)c(=O)[nH]c1=O`, the growth inhibition in test [1] is 20.6%; in test [2], 13.2%; in test [3], 12.6%; in test [4] it was 21.9%; in test [5] it was 6.7%; in test [6] it was 24.1%.

Take `COc1ccc2oc3c(C)cc4c(OC)nnc(OC)c4c3c2c1`: the growth inhibition in test [1] was -43.8%; in test [2] it was -52.9%; in test [3], -13.4%; in test [4], -18.1%; in test [5], -5.35%; in test [6], -12.8%.

Regarding `O=C(c1ccccc1)c1cccs1`, the growth inhibition in test [1] is -19.3%; in test [2] it was -1.9%; in test [3] it was -12.7%; in test [4] it was -45.6%; in test [5] it was -14.5%; in test [6], -17.9%.

For `CC1(C)OC(=C(C#N)C#N)C(C#N)=C1/C=C/c1ccncc1`, the growth inhibition in test [1] was 25.7%; in test [2], 29.4%; in test [3], 19.8%; in test [4], 18.2%; in test [5], 31.5%; in test [6] it was -2.45%.

On to `CSc1cc(C)c(C#N)c(SC)n1`, for which the growth inhibition was -32.6% in test [1]; -32.1% in test [2]; -12.9% in test [3]; -5.7% in test [4]; 0.05% in test [5]; -12.4% in test [6].

In the case of `Clc1ccc2c(NCCCCN=Cc3ccccc3)ccnc2c1`, the growth inhibition was -9.55% in test [1]; -27.2% in test [2]; -14% in test [3]; -10.4% in test [4]; 15.3% in test [5]; -12.7% in test [6].

For `O=C1c2ccccc2C(=O)N1c1ccc(Cl)cc1`, the growth inhibition was 3.5% in test [1]; 9.9% in test [2]; 12.6% in test [3]; 1.2% in test [4]; 22.8% in test [5]; 6.85% in test [6].

For the molecule `CCCC(C)OC(=O)Nc1cccc(O)c1` (stereo unspecified), the growth inhibition in test [1] was -2.3%; in test [2], -10.9%; in test [3], -5.3%; in test [4], -10.9%; in test [5] it was -21.5%; in test [6] it was -5.05%.

Turning to `CCCOC(=O)c1ccccc1Cl`, the growth inhibition in test [1] is 31.1%; in test [2], 22.5%; in test [3], 23.1%; in test [4], 13.4%; in test [5], 11.6%; in test [6], 24.1%.

Take `Cc1cccc(NCc2ccccc2)c1`: the growth inhibition in test [1] is 32.5%; in test [2], 5.95%; in test [3], 19.4%; in test [4], -22.1%; in test [5] it was 29.6%; in test [6], 24.9%.

On to `O=C1CC2CCCCC2CC1c1ccccc1` (stereo unspecified), for which the growth inhibition was 6.35% in test [1]; -0.4% in test [2]; -4.55% in test [3]; -22.6% in test [4]; -22.5% in test [5]; -12.2% in test [6].

On to `Cc1n[nH]c(=S)n1N`, for which the growth inhibition in test [1] was -9.4%; in test [2] it was -1.9%; in test [3], -24.4%; in test [4], -25.9%; in test [5] it was -14.5%; in test [6] it was -3.5%.

In the case of `CCC(=O)[CH-]C(=O)CC.CCC(=O)[CH-]C(=O)CC.[Cu+2]`, the growth inhibition was 10.9% in test [1]; -1.9% in test [2]; 10.2% in test [3]; -39.4% in test [4]; -17.6% in test [5]; 0% in test [6].

Take `O=S(=O)(OCC1CC2C=CC1C2)c1ccc(Br)cc1` (stereo unspecified): the growth inhibition is -15.6% in test [1]; 7.45% in test [2]; -3.7% in test [3]; 6.85% in test [4]; 54.9% in test [5]; 3.65% in test [6].

Take `O=C(O)C1C2CCC3C(C(=O)O)C3C21` (stereo unspecified): the growth inhibition was -2.7% in test [1]; 18.6% in test [2]; -4.95% in test [3]; -40.2% in test [4]; 11.7% in test [5]; -0.8% in test [6].

Take `COC(=O)C1=C(NC(=O)Nc2ccc([N+](=O)[O-])cc2)OC(C)(C)C1c1ccc(Cl)cc1` (stereo unspecified): the growth inhibition in test [1] was 23.6%; in test [2], 9.15%; in test [3], 6.45%; in test [4] it was -6.1%; in test [5] it was 1.1%; in test [6], 29.6%.
